Rows were chosen to be rich in hits. Some 5.4% of all compounds tested hit in one or more screens of this group.
ALR inh: human ALR oxidase inhibition via reduced H2O2; inhibition, % (concentration not given with the values); purified ALR, DTT oxidation, H2O2 HRP-luminol luminescence; P55789; actives 3.8% (n = 290,000);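 active = mean replicate inhibition above about 79%, with every replicate also reaching it, limit read from the data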
Granule exo inh: blocks lytic granule exocytosis; inhibition, % at 10 µM; TALL-104 LAMP-1 surface exposure, flow cytometry; cells stimulated with thapsigargin and PMA; actives 0.66% (n = 360,000); AID 651702;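 active = inhibition above about 55%, limit read from the data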
PfM18AAP inh: blocks P. falciparum M18 aspartyl aminopeptidase; recombinant PfM18AAP, H-Glu-NHMec fluorogenic cleavage; inhibition, % at 7.35 µM; actives 1.2% (n = 290,000);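 active = inhibition above the campaign mean inhibition over all tested compounds plus 3 SD, cut at about 28% in these data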;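 note: 0% = plate median of test compound wells and 100% = 2 mM ZnCl2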
beta cell repl: induces beta-cell replication in MIN6 cells; actives 0.29% (n = 330,000); MIN6 cells proliferation, ATPlite luminescence, 48 h; cells starved in 0.2% serum; 100% = growth in 10% serum; AID 2380; proliferation, % at 10 µM;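 active = compounds whose signal lies at least 3.5 SD above the mean of all wells on their plate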;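 note: 0% = DMSO-treated cells in low-serum medium and 100% = 10% serum control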
SMARCA2 act: increases SMARCA2 function in MMTV reporter cells. actives 1% (n = 370,000). activation, % at 9.1 µM. MG213 cells, MMTV-luciferase reporter, dexamethasone, overnight; in the data active = activation above about 7.8%;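 note: 0% = vehicle wells and 100% = reference activator wells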
JMJD2C inh: blocks human GASC-1 demethylase activity; GST-JMJD2C(1-420) H3K9me3 demethylation, DELFIA europium; inhibition, % at 2.35 µM; actives 0.069% (n = 330,000);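 active = more than half of a compound's replicate wells show inhibition beyond 50%, single wells judged on their own value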;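 note: signal counts dimethyl H3K9 product captured on neutravidin plate; 0% = median of DMSO wells and 100% = 0.3 times that DMSO median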
Target sequence (Q9H3R0 1-420 limits assumed): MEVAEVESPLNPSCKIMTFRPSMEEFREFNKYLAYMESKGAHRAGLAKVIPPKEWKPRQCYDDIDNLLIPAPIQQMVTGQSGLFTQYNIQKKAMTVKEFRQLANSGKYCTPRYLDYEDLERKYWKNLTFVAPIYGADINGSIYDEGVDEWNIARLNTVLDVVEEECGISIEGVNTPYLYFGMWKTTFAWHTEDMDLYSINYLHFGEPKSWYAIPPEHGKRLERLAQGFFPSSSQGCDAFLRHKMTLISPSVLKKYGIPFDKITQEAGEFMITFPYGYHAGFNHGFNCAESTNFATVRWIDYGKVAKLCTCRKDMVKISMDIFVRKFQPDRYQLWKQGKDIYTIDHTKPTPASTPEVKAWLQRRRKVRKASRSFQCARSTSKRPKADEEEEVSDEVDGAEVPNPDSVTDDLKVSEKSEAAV
* hit, by the source's call; ? = inconclusive; / = not tested or not shown.

SMILES	ALR inh	Granule exo inh	PfM18AAP inh	beta cell repl	SMARCA2 act	JMJD2C inh
CCOC(=O)Cc1cc(=O)n(-c2nc3ccccc3s2)[nH]1	98*	0	21	-5	2	3
O=S1(=O)N[C@@H](Cc2ccccc2)COc2cc(N3CCOCC3)ccc21	/	/	/	/	0	/
Cc1cc(=O)[nH]c(SCC(=O)Nc2nc(-c3ccccc3)cs2)n1	99*	5	3	-2	-1	9
O=C(O)CCCCCN1C(=O)/C(=C\c2ccc(-c3ccc(Cl)cc3)o2)SC1=S	68	87*	-9	-6	-2	1
COc1ccccc1C(=O)N1CCC2CCN(C(=O)c3ccccc3)C2C1 (configuration not stated)	/	/	/	/	-1	/
CO[C@H]1CN(C)C(=O)c2cc(NC(=O)C3CCCC3)ccc2OC[C@@H](C)NC[C@H]1C	/	0	/	/	-4	/
Cc1ccc(NC2CCCN(C(=O)CCN3CCCCO3)C2)cc1C (configuration not stated)	98*	-2	8	-2	-4	4
CCn1c(COc2ccc(Cl)cc2)nnc1SCC(=O)Nc1ccccc1-c1ccccc1	/	/	/	/	-5	/
CCN(CC)c1ccc(/C=C2\CCC(/C=N/NC(=O)c3ccc(=O)n(C)c3)=C2N2CCOCC2)cc1	100*	7	13	-5	-2	23
Cc1ccc(C(C(=O)NCc2ccc(F)cc2)N(Cc2ccco2)C(=O)c2snc(C(N)=O)c2N)o1 (configuration not stated)	/	74*	13	5	-4	-1
CCS(=O)(=O)Nc1ccc2c(c1)C(=O)N(C)[C@@H]1CC[C@H](CC(=O)N3CCCCC3)O[C@H]1CO2	/	/	/	/	-2	/
O=C(CSc1nc(=O)n(CCCN2CCOCC2)c2c1CCC2)Nc1ccccc1F	10	1	/	-3	-4	0
Cc1cc(N(C(=O)c2ccco2)C(C(=O)NC2CCCCC2)c2ccccc2)ccc1-n1cnnn1 (configuration not stated)	-20	-4	-4	-2	2	89
COc1cccc(-c2ccc(CC[C@H]3O[C@H]4CC[C@@H](CO)O[C@H]4C[C@H]3NS(C)(=O)=O)cc2)c1	/	/	/	/	3	/
Cc1ccc2nc(/C(C#N)=C\c3cc(O)ccc3[N+](=O)[O-])[nH]c2c1	98*	1	23	-4	2	10
C=CCc1cccc(/C=N/NC(=O)c2ccccc2OC)c1O	12	-3	30*	-6	3	0
Cc1ccc(NC(=O)Nc2cccs2)nc1	98*	-3	4	-4	6	-2
C=CCN1C(=O)c2n[nH]c(C(C)C)c2C1c1ccc(C)cc1 (configuration not stated)	/	/	/	/	-3	/
COc1ccc(N2Cc3ccccc3C2=O)cc1	/	6	6	-3	2	-29
Nc1n[nH]c(N)c1N=Nc1cccc(F)c1	/	-2	17	0	-1	11
O=C(NCc1ccccc1)c1cccc(S(=O)(=O)N2CCCCC2)c1	36	9	4	-1	-2	-2
Cc1cc(C)c(S(=O)(=O)Nc2ncn[nH]2)c(C)c1	-3	-2	20	3	6	-1
CN=c1scc(-c2cccs2)n1/N=C/c1ccc(O)c(O)c1O	99*	0	31*	-5	-1	-10
S=c1[nH]nc(-c2ccc(Br)cc2)n1-c1ccc(Br)cc1	?	-2	7	-2	1	-30
O=C(NNC(=S)Nc1ccccc1)c1ccc(O)cc1	99*	-5	23	0	6	-2
SMILES	ALR inh	Granule exo inh	PfM18AAP inh	beta cell repl	SMARCA2 act	JMJD2C inh
Cc1cc(NC(=O)c2c(F)cccc2Cl)no1	4	-2	10	7	0	8
CSC(=Nc1ccccc1)C1=C(O)COC1=O	97*	0	7	-1	1	6
CCCCCn1nnnc1C1(C)CCCC(=O)N1Cc1ccco1 (configuration not stated)	/	/	/	/	-2	/
CCOC(=O)/C(=C\C=C1/Sc2cc(OCC)c(OCC)cc2N1CC)C(C)=O	93*	-4	12	/	-1	-7
CCOC(=O)c1c(/N=C/C2=C(O)CC(C)(C)CC2=O)sc(C)c1C	6	3	26	-4	1	-41
COC(=O)c1c(-c2ccc(OC)cc2)c2c(c3c4cc(F)ccc4n(S(=O)(=O)c4ccc(C)cc4)c13)C(=O)N(C)C2	/	/	/	/	-4	/
CC1CC(Nc2ccccc2)c2ccccc2N1C(=O)c1ccco1 (configuration not stated)	99*	11	2	-3	-6	-2
COC(=O)[C@]12C[C@H](CC(=O)N3CCN(C(=O)c4ccco4)CC3)C(=O)N(Cc3ccccc3)C1=C[C@H](C(C)C)O[C@@H]2C1CC1	/	/	/	/	-2	/
Fc1cnc(Cl)nc1N1CCN(c2ccccc2)CC1	99*	-4	-3	0	1	16
CCCN1C(=O)/C(=C/c2ccc(N3CCOCC3)cc2)NC1=S	74	2	7	-1	-3	3
CCc1nnc(NC(=O)CSc2nnnn2C)s1	99*	1	-17	-2	3	-8
CC1=NN(C(N)=S)C(=O)C1N=Nc1cccc(Cl)c1 (configuration not stated)	90*	3	8	-1	2	-3
CC1CN(C(=O)COC(=O)c2ccc(Cl)nc2)CC(C)O1 (configuration not stated)	91*	1	-6	2	3	0
COC(=O)[C@]1(CC(C)C)NC=C(C(=O)c2ccccc2)[C@@H]1c1cccs1	/	/	/	/	-1	/
Cc1ccc(NC(=O)CSc2nnc(CNC(=O)c3c(F)cccc3Cl)o2)cc1	98*	1	1	-2	-7	1
Oc1ccc(-c2n[nH]c(=S)n2-c2ccc3c(c2)OCCO3)c(O)c1	86*	2	14	/	-5	2
COC(=O)CSc1nc(-c2ccccc2)cc(-c2ccco2)c1C#N	95*	5	-5	2	4	3
C/C(=N\NC(=O)CNC(=O)c1ccncc1)c1ccc(C)cc1	-4	-1	0	-5	-4	12
CCOC(=O)C1=C(O)/C(=C/c2cccc(OC)c2O)N=C1C	78*	-6	10	2	-2	12
O=C(NC(=S)NNC(=O)c1cccs1)c1ccco1	97*	0	23	-3	-5	1
O=C(COc1ccc(Cl)cc1Cl)NNC(=S)NC(=O)c1ccco1	/	-2	3	-5	-3	-6
CN(C)c1ccc(CNS(=O)(=O)c2ccc3c(c2)NC(=O)CS3)cc1	99*	5	1	3	-3	-3
O=S(=O)(Nc1ccc(O)c2ccccc12)c1cccs1	99*	-1	22	-6	-7	-7
O=C(CCl)c1cc2c3c(c1)CC(=O)N3CCC2	98*	-6	5	-4	-2	-32
COc1ccccc1N(C)S(=O)(=O)c1ccc(C(=O)Nc2nc(C)c(C(C)=O)s2)cc1	/	0	/	0	0	/
O=C(NNC1=NS(=O)(=O)c2ccccc21)c1ccc(Cl)cc1	89*	-2	6	-3	3	6
CC(=O)N1CCc2c1cccc2S(=O)(=O)NC(CC(C)C)C(=O)Nc1ccc(F)cc1Cl (configuration not stated)	/	/	/	/	-1	/

Assay outcomes from PubChem BioAssay.
